Bioassay records (PubChem BioAssay)
This is a sample that favours compounds with a hit; in the whole collection about 18% have one here.
DT40 TDP1 CPT: growth inhibition of DT40 Tdp1-/-;hTDP1 cells with camptothecin (screen for TDP1 inhibitors); chicken DT40 Tdp1-/-;hTDP1 cells + 20 nM CPT, ATP luminescence, 48 h; 12% of 420,000 active; Potency, µM (doses to about 46.2 µM), actives largely listed as inhibitors; note: nearly all actives have a fitted effect of over 55% in size
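Cell growth measured by CellTiter-Glo luminescence after a minimum 48 h, 37 C compound exposure with 20 nM CPT in Tdp1-knockout DT40 cells stably expressing hTDP1, seeded 400/well; qHTS titration format.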
IL1B secr inh: blocks inflammasome-driven IL-1 beta release. THP-1 LPS/ATP IL-1B secretion, AlphaLISA, 16 h; hits give low values. activity change, % at 57.5 µM. 4.7% of 360,000 active. AID 743279; in the data active = activity change below about -50%; inconclusive = mostly about -30% to -49%
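Secreted IL-1B measured by AlphaLISA bead assay after 16 h compound exposure of THP-1 cells; compounds (final up to 57.5 uM) added 1 h before LPS (250 ng/mL) and ATP (1.25 mM) stimulation; lower signal means less secretion.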
TDP1 block: TDP1 (human) enzyme inhibition. Potency, µM (titrated, usually from 130 µM), actives largely listed as inhibitors. AID 485290. Q9NUW8. recombinant TDP1, AlphaScreen DNA substrate cleavage. 0.28% of 350,000 active; note: nearly all actives have a fitted effect of over 40% in size
Target sequence (Q9NUW8 whole entry, looked up): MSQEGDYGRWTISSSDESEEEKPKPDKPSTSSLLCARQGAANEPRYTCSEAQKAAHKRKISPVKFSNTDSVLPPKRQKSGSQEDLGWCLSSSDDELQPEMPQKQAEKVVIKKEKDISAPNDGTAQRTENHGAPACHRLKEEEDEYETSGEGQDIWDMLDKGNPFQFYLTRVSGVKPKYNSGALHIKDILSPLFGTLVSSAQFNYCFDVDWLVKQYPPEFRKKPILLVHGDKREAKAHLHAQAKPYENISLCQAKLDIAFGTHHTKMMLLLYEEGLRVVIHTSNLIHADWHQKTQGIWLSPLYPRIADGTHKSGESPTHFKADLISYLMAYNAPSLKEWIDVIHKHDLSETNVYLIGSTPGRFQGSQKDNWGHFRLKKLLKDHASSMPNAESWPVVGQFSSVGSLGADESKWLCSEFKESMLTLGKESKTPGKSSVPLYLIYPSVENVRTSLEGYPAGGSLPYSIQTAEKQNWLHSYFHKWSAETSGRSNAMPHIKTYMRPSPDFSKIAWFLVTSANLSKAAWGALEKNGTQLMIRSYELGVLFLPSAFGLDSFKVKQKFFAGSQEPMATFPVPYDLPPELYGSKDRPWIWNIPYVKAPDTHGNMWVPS
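Recombinant E. coli-expressed Tdp1 (1 nM) preincubated with compound 15 min at RT, then 5'-biotin/3'-phosphotyrosine-FITC DNA substrate (15 nM) added for 5 min. AlphaScreen beads (10 ug/ml) added, 10 min RT; tyrosine-FITC cleavage read as signal loss.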
HepG2 viability: counter-screen for TGF-b inhibitors: cytotoxicity in HepG2 cells | HepG2 CAGA-GFP viability, ATP luminescence, 18 h | Potency, µM (doses to about 46.1 µM), usual class: cytotoxic | 0.76% of 410,000 active
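HepG2 CAGA-GFP cells (1000/well, DMEM with 1% FBS) received compound, then TGF-beta at 500 pg/mL final, and were incubated 18 hours at 37 degrees C. Viability was read by CellTiter-Glo luminescence. Media-only wells were set as complete cell-killing and DMSO as no toxicity.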
DT40 TDP1 no CPT: qHTS for Inhibitors of human tyrosyl-DNA phosphodiesterase 1 (TDP1): qHTS in cells in absence of CPT; DT40 Tdp1-/- hTDP1 cells, no CPT, ATP luminescence, 48 h; Potency, µM (top dose mostly 46.2 µM), most hits filed as inhibitors; 15% of 420,000 active; note: nearly all actives have a fitted effect of over 55% in size
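Cells were dispensed at 400 per well, compounds added by pin tool, plates incubated ≥48 hr at 37 °C, then CellTiter-Glo added for 30 min at room temperature before luminescence reading. Line: DT40 Tdp1-/- complemented with hTDP1; camptothecin omitted.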
TGFb inhibitor: blocks TGF-b signaling. HepG2 CAGA-GFP TGF-b/SMAD3 reporter, GFP fluorescence, 18 h; TGF-beta stimulated, 500 pg/mL final. 1.2% of 410,000 active. Potency, µM (top dose mostly 46.1 µM), usual class: inhibitors. AID 588855; note: nearly all actives have a fitted effect of over 65% in size
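HEPG2 CAGA-GFP reporter cells (1000/well, DMEM with 1% FBS) received compounds, then recombinant TGF-beta at 500 pg/mL final for 18 hours at 37 degrees C. Per-cell GFP summed per well was normalised to unstimulated and stimulated DMSO controls before curve fitting.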
A number is an active result; 0 = inactive; ? = inconclusive; - = no result given; [ ] = dose if it differs, or a comment. Unless noted, calls come from the whole dose curve; as a rule, active = well fitted curve in the direction sought with a large enough effect; inconclusive = small, poorly fitted or top-dose-only effect, or another doubt; inactive = no such curve, though single readings can be large; an effect the other way counts as inactive or inconclusive.

SMILES | DT40 TDP1 CPT | IL1B secr inh | TDP1 block | HepG2 viability | DT40 TDP1 no CPT | TGFb inhibitor
CC(C)(C)c1nc(CN2CCCCC2)cc(CN2CCCCC2)c1O | 18.4µM | 0 | 0 | 0 | ? | 0
Cc1c(C)c2c(c(C)c1O)CCC(C)(CCCC(C)CCCC(C)CCCC(C)C)O2 (configuration not stated) | 0 | - | 0 | - | 0 | -
CCOc1ccc(/C=N/NC(=O)c2c(-c3ccccc3)noc2C)cc1 | 0 | 0 | 0 | 0 | 0 | ?
Cc1csc(NC(=O)CCS(=O)(=O)c2ccc(Br)cc2)n1 | ? | 0 | 0 | 0 | 23µM | ?
C[C@H](CO)N1C[C@H](C)[C@@H](CN(C)S(=O)(=O)c2cccs2)Oc2c(NS(=O)(=O)c3cn(C)cn3)cccc2C1=O | 0 | 0 | 0 | 0 | 0 | ?
CN(C)S(=O)(=O)c1cccc(NC(=S)N/N=C/c2ccc(O)c(O)c2O)c1 | ? | 0 | - | 0 | 16µM | ?
Cn1cc(-c2csc(C(O)(c3ccccc3)C(F)(F)F)n2)cn1 (configuration not stated) | 0 | 0 | - | 0 | ? | 0
CCCN1CCN(C(=O)C2CCN(S(=O)(=O)c3ccc4c(c3)NC(=O)C(C)S4)CC2)CC1 (configuration not stated) | ? | 0 | 0 | 0 | ? | 0
C=CCc1cccc2cc(C(=O)NNC(=O)CC#N)c(=O)oc12 | 0 | 0 | - | 0 | 0 | 0
COc1cccc(-c2cc(C(=O)NCc3ccc(F)cc3)no2)c1 | 0 | - | 0 | 0 | 0 | 0
CCOC(=O)/C(C#N)=C/c1cccn1-c1ccc(Cl)cc1 | 0 | 0 | 0 | 0 | 0 | 0
CCN(CC)CCCNC(=O)c1ccc2c(SCC(=O)O)c3c(nc2c1)CCC3 | - | - | 0 | - | - | -
N#CC1(Nc2ccc3ccccc3c2)CCCC1 | 0 | 0 | - | 0 | 0 | 0
Cc1ccc(-c2nnc(Nc3ccc4c(c3)OCO4)c3ccccc23)cc1S(=O)(=O)NCCO | ? | 0 | 0 | 0 | 16µM | ?
O=C(NCCc1ccccc1)C1CCN(c2nc3ccccc3o2)CC1 | 0 | 0 | 0 | 0 | 0 | 0
O=C(NCCc1c[nH]c2ccccc12)c1[nH]c(C(F)(F)F)nc1-c1ccccc1 | ? | 0 | - | 0 | ? | 0
Cc1ccc(NS(=O)(=O)c2ccc(C(=O)N3CCOCC3)cc2)cc1 | ? | 0 | 0 | 0 | ? | 0
C(=C\c1ccccc1)/CN1CCN(c2ncnc3c2oc2ccccc23)CC1 | 18µM | 0 | 0 | 0 | 18µM | ?
O=C1c2cccc3c([N+](=O)[O-])ccc(c23)C(=O)N1O | 2.1µM | 0 | - | 0 | 2.3µM | 0
CCCCC(=O)OCC(=O)c1cc(C)n(-c2c(C)n(C)n(-c3ccccc3)c2=O)c1C | 0 | 0 | 0 | 0 | 0 | 0
Cc1cccc(N(Cc2cc3ccccc3[nH]c2=O)C(=O)c2ccco2)c1C | 25.9µM | 0 | 0 | 0 | 0 | 0
COc1cc(OC)c(NC(=O)C2CCCN(c3ncnc4c3nc3n4CCCCC3)C2)cc1Cl (configuration not stated) | ? | - | 0 | 0 | 15µM | 0
CS(=O)(=O)c1ncc(Cl)c(C(=O)Nc2ccc3ccccc3c2)n1 | 1µM | -99 | 0 | 5.6µM | 0.65µM | 5µM
NS(=O)(=O)c1ccc(NC(=O)c2cccc3cc4ccccc4nc23)cc1 | 5.8µM | ? | - | 0 | 5.17µM | 0
COc1ccc(/C=N/Nc2snc(SC)c2C#N)cc1OC | 16.4µM | 0 | 0 | 0 | ? | 0
SMILES | DT40 TDP1 CPT | IL1B secr inh | TDP1 block | HepG2 viability | DT40 TDP1 no CPT | TGFb inhibitor
O=C(COC(=O)c1cccs1)NCc1ccco1 | 0 | 0 | 44.7µM | 0 | 0 | 0
COc1ccc(-c2nc(SCC(=O)NCc3ccco3)c(-c3ccccc3)[nH]2)cc1OC | ? | 0 | 0 | 0 | ? | 0
CCN1CCCC1CN(Cc1cc2c(C)cc(C)cc2[nH]c1=O)C(=O)NC1CCCCC1 (configuration not stated) | 23µM | -67 | 0 | 0 | ? | 0
O=C(NCc1cccc(Cl)c1)c1ccc(-c2ccc(F)c(F)c2)c2ccoc12 | ? | 0 | - | 0 | ? | 0
O=C(Cn1nnc2ccccc2c1=O)N[C@H](C(=O)O)c1ccccc1 | ? | 0 | - | 0 | 0 | 0
COc1cc(OC)c(N(C)C(=O)Nc2cn(CC(C)C)c(=O)c3ccccc23)cc1Cl | 20.6µM | - | 0 | 0 | 23.1µM | 0
O=C1OCCN1C(=O)[C@H]1[C@H](c2ccc(Cl)cc2)C(c2cccc(Cl)c2)=NN1c1ccccc1 | 0 | 0 | 0 | 0 | ? | 0
CCC(NC(=O)C1CCCO1)c1ccccc1 (configuration not stated) | 0 | 0 | 2.2µM | 0 | ? | 0
CC(C)C(O)c1ccc2c(c1)CN(C(=O)c1ccccc1-n1cccn1)CCO2 (configuration not stated) | 0 | - | - | - | 0 | -
CC1=NN(c2ccccc2)C(=O)C1/C=C1\NC(=S)NC1=O (configuration not stated) | 0 | 0 | 0 | 0 | 0 | 0
O=C(NCCSc1c(-c2ccc(Cl)cc2)[nH]c2ccccc12)c1ccc(S(=O)(=O)N2CCOCC2)cc1 | 3.7µM | - | 0 | 0 | 3.7µM | 0
CC1CCN(CCOCCSc2ccc(Cl)cc2)CC1 | ? | 0 | 0 | 0 | 18µM | 0
CC1(C)CCC(=NNC(N)=S)CC1 | ? | 0 | - | 0 | 29µM | ?
CCOC(=O)c1cccc(NC(=O)c2ccc3nc(C(C)C)oc3c2)c1 | ? | - | 0 | 0 | ? | 0
Cn1ncc2c(Nc3ccccc3Cl)nc(Cl)nc21 | 0 | 0 | 0 | 0 | 0 | 0
CCC(=O)OCCNc1cc(Sc2nccn2C)c2nonc2c1[N+](=O)[O-] | 1µM | -68 | 0 | 0 | 2.3µM | 11µM
CCCCc1ncc(CN2CCC(CC3CCCCO3)(C(=O)OCC)CC2)[nH]1 (configuration not stated) | ? | 0 | 0 | 0 | 0 | 0
CC(C)[C@H](NC(=O)OCc1ccccc1)C(=O)OCC(=O)NC1(C#N)CCCC1 | 0 | 0 | 0 | 0 | 0 | 0
Cc1cccc(Nc2nnc(SCc3cc(=O)n4cc(C)ccc4n3)s2)c1 | 23µM | 0 | 0 | 0 | 23µM | ?
CCOc1cc(/C=N/NC(=O)c2ccccc2OCc2ccc(F)cc2)ccc1O | ? | 0 | 0 | 0 | 13µM | 0
